Compound activity as filed in PubChem.
BJeLR viab HTS: lowers viability of BJeLR cells. BJeLR fibroblasts viability, CellTiterGlo ATP luminescence, 48 h; HRASV12, hTERT and SV40 LT/ST transformed. viability loss activity score, % (concentration not given with the values). 30,000 compounds, 0.64% hits; in the data active = viability loss activity score above about 50%;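 also: higher score means fewer live cells and less ATP luminescence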
Shh pathway inh: Sonic Hedgehog pathway inhibition. Shh-LIGHT2 Gli-luciferase reporter, 30 h. inhibition, % (concentration not given with the values). 22,000 compounds, 2.1% hits;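 active = mean inhibition across valid replicates above about 65%, limit read from the data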;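 also: pathway switched on by Shh-conditioned medium diluted 1 in 25 in low serum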
Starred values were filed as active, the others as inactive. Shown is part of a subset that was picked to be rich in hits.

What do the screens show for `C[C@H]1O[C@@H](O[C@H]2CC[C@]3(CO)C4CC[C@]5(C)[C@@H](C6=CC(=O)OC6)CC[C@]5(O)C4CC[C@H]3C2)[C@H](O)[C@H](O)[C@@H]1O` (stereo not given in full)?
Shh pathway inh: -21.4

How did COc1cc2c(cc1O)CCNC2C (stereo not given) do in these assays?
BJeLR viab HTS: -4.3; Shh pathway inh: 0.5

How did CCOc1ccccc1C1NC(=S)NC(c2ccccc2OCC)C12C(=O)NC(=O)NC2=O (stereo not given) do in these assays?
BJeLR viab HTS: 0.1

What do the screens show for `O=c1[nH]c2ccccc2n1C1CCN(CCCC(c2ccc(F)cc2)c2ccc(F)cc2)CC1`?
BJeLR viab HTS: -4.2; Shh pathway inh: 72.8*

Results for CCOC(=O)c1c(C)n(C(C)C)c2ccc(OC(=O)c3ccccc3)cc12 ?
BJeLR viab HTS: -3.8; Shh pathway inh: -14.4

Results for CC1C/C=C/C2C3OC3(C)C(C)C3C(Cc4ccccc4)NC(=O)C23OC(=O)O/C=C/C(C)(O)C1=O (stereo not given) ?
BJeLR viab HTS: 2.8; Shh pathway inh: 44.1

What do the screens show for `Cc1c(O)c(C(=O)O)c(O)c2c1[C@H](C)[C@@H](C)OC2=O`?
BJeLR viab HTS: -5.6; Shh pathway inh: -4.1

Results for CC(C)N(C(=O)CCl)c1ccccc1 ?
BJeLR viab HTS: -3.8; Shh pathway inh: 70.5*

Results for CCN(CC)P1(=O)OC(C)(C)CC1(C)O (stereo not given) ?
BJeLR viab HTS: 1.2; Shh pathway inh: -18.2
